Rows were chosen to be rich in hits. Some 2.4% of all compounds tested hit in one or more screens of this group.
Pol kappa inh-1 – qHTS for Inhibitors of Polymerase Kappa; DNA polymerase kappa (Homo sapiens), Q9UBT6; purified Pol kappa, fluorescent DNA synthesis assay, 10 min; Potency, µM (doses to about 107 µM), for inactives: top-dose activity, negative = inhibition, actives largely listed as inhibitors; actives 0.53% (n = 400,000); AID 588579, 2011; note: potency is the fitted concentration of half-maximal effect; % is set by controls: 0 for no effect and ±100 for the full control effect
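Pol kappa 10 nM + cpd, 15 min RT; start w/ substrate 50 nM final; fluorescence kinetic read, 0 and 10 min. Neg ctrl: buffer, no enzyme.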
FEN1 inh-1 – qHTS Assay for the Inhibitors of Human Flap endonuclease 1 (FEN1). Recombinant FEN1 flap cleavage, fluorescence, 15 min. P39748. Potency, µM (top dose mostly 114 µM), inactives show at the top dose activity change, negative = inhibition, hits mostly inhibitors. actives 0.35% (n = 390,000). AID 588795, 2011; note: potency is the fitted concentration of half-maximal effect; % is set by controls: 0 for no effect and ±100 for the full control effect; nearly all actives have a fitted effect of over 65% in size
Target sequence (P39748 whole entry, looked up): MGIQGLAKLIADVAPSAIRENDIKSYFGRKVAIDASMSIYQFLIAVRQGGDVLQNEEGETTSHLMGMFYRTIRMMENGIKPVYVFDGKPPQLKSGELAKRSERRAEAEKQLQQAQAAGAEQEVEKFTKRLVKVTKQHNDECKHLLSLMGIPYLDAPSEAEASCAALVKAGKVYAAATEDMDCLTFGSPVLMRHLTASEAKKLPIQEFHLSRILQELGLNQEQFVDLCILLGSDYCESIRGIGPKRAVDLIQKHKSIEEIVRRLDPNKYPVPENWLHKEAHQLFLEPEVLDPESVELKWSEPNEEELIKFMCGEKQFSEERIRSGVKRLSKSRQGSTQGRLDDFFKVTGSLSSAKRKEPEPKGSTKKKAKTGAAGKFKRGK
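Recombinant FEN1 (10 nM) was preincubated with pin-transferred compounds for 15 min at room temperature, then flap DNA substrate (50 nM final) was added. Plates were read at 0 and 15 min, and normalized concentration–response data were fitted to a four-parameter Hill equation.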
POLB inh – qHTS Assay for Inhibitors of DNA Polymerase Beta; P06746; actives 1.3% (n = 340,000); Pol beta primer extension/strand displacement, fluorescence kinetic; Potency, µM (series often up to 114 µM), without a hit: at the highest dose activity change, negative = inhibition, hits mostly inhibitors; note: potency is the fitted concentration of half-maximal effect; % is set by controls: 0 for no effect and ±100 for the full control effect
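Reaction started by 50 nM substrate onto compound-treated Pol beta (10 nM, 15 min preincubation, room temperature); plates read at 0 min and 10 min. Normalized concentration-effect data fitted by four-parameter Hill equation.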
Pol eta inh-1 – qHTS for Inhibitors of Polymerase Eta | DNA polymerase eta (Homo sapiens), Q9Y253 | recombinant Pol eta, fluorescent DNA replication assay | Potency, µM (doses to about 114 µM), for inactives: top-dose activity change, negative = inhibition, most hits filed as inhibitors | actives 1.2% (n = 390,000) | AID 588591, 2011; note: potency is the fitted concentration of half-maximal effect; % is set by controls: 0 for no effect and ±100 for the full control effect
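Pol eta (10 nM) was preincubated with compounds for 15 min at room temperature, after which fluorescent replication substrate (50 nM final) was added to start the reaction. Fluorescence was read kinetically at 0 and 10 min.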
POLI inh – qHTS for Inhibitors of Polymerase Iota; DNA polymerase iota (Homo sapiens), Q9UNA4; Pol iota fluorescent replication assay, 10 min; Potency, µM (highest dose often 115 µM), for the others: top-dose activity, negative = inhibition, usual class: inhibitors; actives 1% (n = 390,000); AID 588590, 2011; note: potency is the fitted concentration of half-maximal effect
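Pol iota at 10 nM preincubated 15 min with compounds at room temperature; reaction started with fluorescent substrate, 50 nM final. Fluorescence read kinetically at 0 and 10 min; buffer-only wells as negative control.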
WRN helicase inh-1 – qHTS for Inhibitors of WRN Helicase. AID 651768, 2012. actives 0.46% (n = 360,000). Potency, µM (top dose mostly 114 µM), for inactives: at the top dose activity change, negative = inhibition, actives largely listed as inhibitors. WRN helicase unwinding, fluorescent forked duplex, kinetic; note: potency is the fitted concentration of half-maximal effect; % is set by controls: 0 for no effect and ±100 for the full control effect; nearly all actives have a fitted effect of over 55% in size
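WRN at 20 nM final was preincubated with compound for 15 min at room temperature; reaction started with 100 nM forked duplex oligonucleotide carrying fluorophore and quencher plus 2 mM ATP (final). Unwinding followed kinetically by red fluorescence (ex 525/em 598 nm).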
TbPGK inh – qHTS for inhibitors of Phosphogylcerate Kinase: Hit Validation Screen | AID 686980, 2013 | Potency, µM (highest dose often 57.5 µM), without a hit: at the top dose activity change, negative = inhibition, most hits filed as inhibitors | shares compounds with Pol kappa inh-1 | actives 79% (n = 500) | TbPGK coupled GAPDH assay, Kinase-Glo luminescence; note: potency is the fitted concentration of half-maximal effect; % is set by controls: 0 for no effect and ±100 for the full control effect; nearly all actives have a fitted effect of over 65% in size
Target sequence (P07378 whole entry, looked up): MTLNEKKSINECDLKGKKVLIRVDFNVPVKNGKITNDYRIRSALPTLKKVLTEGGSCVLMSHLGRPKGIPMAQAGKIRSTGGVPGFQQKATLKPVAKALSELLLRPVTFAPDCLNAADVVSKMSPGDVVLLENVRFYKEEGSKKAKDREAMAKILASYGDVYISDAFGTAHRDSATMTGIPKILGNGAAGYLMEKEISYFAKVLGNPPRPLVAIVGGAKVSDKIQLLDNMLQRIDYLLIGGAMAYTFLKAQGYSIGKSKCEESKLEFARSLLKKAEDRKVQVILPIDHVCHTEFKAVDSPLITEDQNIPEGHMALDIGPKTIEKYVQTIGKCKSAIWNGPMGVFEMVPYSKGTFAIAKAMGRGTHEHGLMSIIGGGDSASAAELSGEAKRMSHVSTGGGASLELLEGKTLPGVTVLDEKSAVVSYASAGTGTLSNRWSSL
Pol iota confirm – qHTS for Inhibitors of Polymerase Iota: Confirmatory Assay for Cherry-picked Compounds. shares compounds with Pol kappa inh-1. Pol iota primer extension, TAMRA/BHQ fluorescence. AID 720496, 2013. Potency, µM, actives largely listed as inhibitors. actives 77% (n = 1,500); note: potency is the fitted concentration of half-maximal effect
GALK inh confirm – Confirmation Assay for Inhibitors of Human Galactokinase (GALK). Potency, µM (highest dose often 115 µM), for the others: top-dose activity, negative = inhibition, usual class: inhibitors. AID 2015, 2009. shares compounds with Pol eta inh-1. actives 70% (n = 150). purified GALK, Kinase-Glo ATP depletion luminescence
GALK redox cs – Confirmatory Assay for Inhibitors of Human Galactokinase (GALK): Phenol-HRP redox assay counterscreen; shares compounds with Pol eta inh-1; Phenol red-HRP H2O2 redox cycling, absorbance 600 nm; Potency, µM (doses to about 115 µM), for the others: top-dose activity change, negative = H2O2 signal, usual class: inhibitors; actives 40% (n = 150)
HEK293 tox – Secondary Assay for Inhibitors of Human Galactokinase (GALK): HEK-293 Cell Viability Assay | AID 2547, 2010 | shares compounds with Pol eta inh-1 | Potency, µM (series often up to 46.1 µM), for the others: at the top dose activity change, negative = cytotoxicity, most hits filed as inhibitors | HEK-293 viability, ATP luminescence (CellTiter-Glo), 24/48 h | actives 10% (n = 170); note: potency is the fitted concentration of half-maximal effect; % is set by controls: 0 for no effect and ±100 for the full control effect
Pol kappa inh-2 – qHTS for Inhibitors of Polymerase Kappa: Confirmatory Assay for Cherry-picked Compounds; actives 76% (n = 920); Potency, µM, actives largely listed as inhibitors; purified Pol-kappa, fluorescent strand-displacement substrate; shares compounds with Pol eta inh-1; note: potency is the fitted concentration of half-maximal effect
Pol eta inh-2 – qHTS for Inhibitors of Polymerase Eta: Confirmatory Assay for Cherry-picked Compounds; Pol eta primer extension, TAMRA/BHQ fluorescence, 10 min; shares compounds with Pol eta inh-1; Potency, µM, hits mostly inhibitors; actives 64% (n = 2,600); note: potency is the fitted concentration of half-maximal effect
FEN1 inh-2 – qHTS Assay for the Inhibitors of FEN1: Confirmatory Assay for Cherry-picked Compounds; FEN1 flap cleavage, TAMRA/BHQ2 fluorogenic DNA substrate; Potency, µM, hits mostly inhibitors; actives 79% (n = 880); shares compounds with FEN1 inh-1; note: potency is the fitted concentration of half-maximal effect; nearly all actives have a fitted effect of over 60% in size
WRN helicase inh-2 – qHTS for Inhibitors of WRN Helicase: Confirmatory Assay for Cherry-picked Compounds; shares compounds with WRN helicase inh-1; WRN helicase DNA unwinding, fluorescence kinetic; Potency, µM (doses to about 57.1 µM), without a hit: at the top dose activity, negative = inhibition, hits mostly inhibitors; actives 63% (n = 610); AID 720497, 2013; note: potency is the fitted concentration of half-maximal effect; nearly all actives have a fitted effect of over 65% in size
TO displacement – qHTS for Inhibitors of WRN Helicase: Thiazole Orange DNA Binding Counterscreen. shares compounds with WRN helicase inh-1. thiazole orange DNA binding displacement, fluorescence. Potency, µM (titrated, usually from 57.1 µM), for inactives: at the highest dose activity change, negative = inhibition, actives largely listed as inhibitors. actives 10% (n = 610). AID 720499, 2013;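 note: drop in dye fluorescence marks compound binding to DNA; potency is the fitted concentration of half-maximal effect; % is set by controls: 0 for no effect and ±100 for the full control effect; nearly all actives have a fitted effect of over 60% in size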
BLM helicase inh – qHTS for Inhibitors of WRN Helicase: BLM Helicase Counterscreen for WRN Inhibitors; Recombinant BLM helicase DNA unwinding, red fluorescence; shares compounds with WRN helicase inh-1; actives 60% (n = 610); Potency, µM (highest dose often 57.1 µM), without a hit: at the top dose activity change, negative = inhibition, most hits filed as inhibitors; note: potency is the fitted concentration of half-maximal effect; nearly all actives have a fitted effect of over 60% in size
* = called active by the depositor; ? = inconclusive; · = no result given; [ ] = remark or other dose. Calls come from the whole dose curve; as a rule, active = well fitted curve in the direction sought with a large enough effect; inconclusive = small, poorly fitted or top-dose-only effect, or another doubt; inactive = no such curve, though single readings can be large; an effect the other way counts as inactive or inconclusive.

SMILES | Pol kappa inh-1 | FEN1 inh-1 | POLB inh | Pol eta inh-1 | POLI inh | WRN helicase inh-1 | TbPGK inh | Pol iota confirm | Pol eta inh-2 | WRN helicase inh-2 | TO displacement | BLM helicase inh | others
COc1cc(-c2nnc(SCc3cc(=O)oc4cc(O)c(O)cc34)o2)cc(OC)c1OC | 1.1µM* | 40µM* | 0.89µM* | 0.71µM* | 1.1µM* | 10µM* | 0.92µM* | 2.4* | 1.1* | 2.4µM* | 19µM* | 0.96µM* | FEN1 inh-2=38*
CN(c1ccccc1)c1ccc(/C=C(\CCC(=O)O)c2nc3ccccc3s2)cc1[N+](=O)[O-] | ? | ? | 8.9µM* | 8.9µM* | 22µM* | 27µM* | · | 27* | 67* | 22µM* | 27µM* | 8.6µM* | FEN1 inh-2=67*
COc1cc(/C=C2\CCc3c2nc2ccccc2c3C(=O)O)cc(OC)c1OC | 45µM* | 50µM* | 3.2µM* | 3.2µM* | 10µM* | 32µM* | · | 21* | 15* | 19µM* | ? | 19µM*
N#CNC(=O)c1ccc(-n2cccc2/C=C2\NC(=O)N(CC(=O)Nc3ccc(F)cc3)C2=O)cc1 | · | · | · | · | · | · | · | 27* | 48* | 6.1µM* | 9.6µM* | 3.8µM* | FEN1 inh-2=34*
COc1cccc(/C=C2\SC(=S)N(CCCC(=O)Nc3ccc(C(=O)O)cc3)C2=O)c1 | -8% | 3% | 20% | ? | -25% | 2% | · | · | · | · | · | ·
COc1ccc(-c2nn(C)c3sc(C(=O)Nc4cc(OC)c(OC)c(OC)c4)cc23)cc1OC | 50µM* | 10µM* | 45µM* | 40µM* | 22µM* | · | · | 38* | 60* | 9.6µM* | ? | 11µM* | FEN1 inh-2=7.6*
O=C(c1ccc(=O)oc1)N1CCOCC1 | 50µM* | 32µM* | 5µM* | 1.8µM* | ? | ? | 4.1µM* | · | · | 5.4µM* | -1% | 3µM*
O=C(O)CC(CCc1ccccc1)OC1OC(CO)C(O)C(O)C1O (stereo unspecified) | 2µM* | 7.9µM* | 0.71µM* | 0.79µM* | 1.8µM* | ? | ? | 2.7* | 11* | 1.7µM* | -28% | 1.5µM* | GALK inh confirm=53µM*;GALK redox cs=-4%;HEK293 tox=9%;FEN1 inh-2=27*
CCC(=O)N1CCc2cc(Br)cc(S(=O)(=O)CCC(=O)NCCc3ccc(C)cc3)c21 | -5%[60.1 µM] | -6% | 1% | -18% | 16% | · | · | · | · | · | · | ·
C#CCOCCOCCOCCNc1nc(N2CCN(C(=O)Cn3cc(CCCN=C(N)N)nn3)CC2)nc(N2CCN(C(=O)[C@H]([C@@H](C)CC)n3cc(CCCCN)nn3)CC2)n1 | -8% | -4% | · | -10% | ? | -1% | · | · | · | · | · | ·
O=C1Nc2c(Cl)cccc2C1=O | · | · | · | · | · | -3% | · | · | · | · | · | ·
CCOC(=O)C1=C(C)N=c2s/c(=C/c3ccc(OCC(=O)O)c(OC)c3)c(=O)n2C1c1ccc(Cl)cc1 (stereo unspecified) | ? | 50µM* | · | 20µM* | 10µM* | 28µM* | 10µM* | 15* | 34* | 12µM* | 465% | 7.6µM* | Pol kappa inh-2=7.5*
COc1ccc(C2N=C(Nc3nc4ccccc4o3)NC3=C2C(=O)CC(C)(C)C3)cc1 (stereo unspecified) | -15% | 12% | · | · | 9% | · | · | · | · | · | · | · | HEK293 tox=-16%
O=C(O)c1ccc(-n2cccc2/C=N\NC(=O)c2cc3cc(Br)ccc3o2)cc1 | 14µM* | ? | ? | 3.2µM* | 7.1µM* | 40µM* | 9.2µM* | 3* | 5.4* | 15µM* | -19% | 5.4µM* | FEN1 inh-2=?

From PubChem
